{"source": "PubChem BioAssay AID624296", "about": "(National Center for Advancing Translational Sciences (NCATS), 2012)", "note": "Out of some 350,000 compounds screened, about 9,900 (2.8%) were called active. Another 15% or so got no clear call; they are omitted. The list comes from a sample in which actives are over-represented; it also holds similar structures and randomly drawn compounds. A number with no mark means an inactive call. Calls follow the shape of the dose curve; as a rule, active = well fitted activation curve with a large enough effect; inconclusive = small, poorly fitted or top-dose-only effect; inactive = no such curve, though single readings can be large or run the other way. Potency is read from the fitted curve at half-maximal effect.", "data": [{"assay": "A quantitative high throughput screen for small molecules that induce DNA re-replication in MCF 10a normal breast cells; also: nearly all actives have a fitted effect of over 50% in size; as to activity, positive = re-replication: % of control where 0% means no effect.", "settings": "MCF 10A DNA re-replication, Hoechst nuclear intensity, 48 h; series mostly up to 46.1 µM; activity, positive = re-replication: at the top concentration", "excerpt": "H Molecular Libraries Probe Production Network [MLPCN]\nNIH Chemical Genomics Center [NCGC]\nAssay Provider: Melvin DePamphilis, NICHD, NIH\nEukaryotic cells normally restrict genome duplication to once per cell division. When this process is aberrant, DNA re-replication occurs when cells reinitiate DNA replication before the first round of replication is complete. DNA re-replication induces the DNA damage response, arrests cell proliferation, and triggers apoptosis. The cell cycle components cyclin A, Cdt-1, Cdc6 and geminin are critical regulators of this process and their misregulation results in DNA re-replication in normal and cancer cells. To identify compounds that induce re-replication in normal cells, an image-based assay was used to measure DNA content of nuclei, as detected by the fluorescent DNA binding dye, Hoechst. Cell nuclei were imaged by a fluorescence scanning plate imager and compounds that induce DNA re-replication were identified by the increase of nuclei with elevated fluorescence intensity\nFor screening, 250 cells in 5 uL/well were dispensed into black clear 1536-well plates (Aurora) using a solenoid-based dispenser. Following transfer of 23 nL compound or DMSO vehicle by a pin tool, the plates were incubated 48 hr at 37 C and 5% CO2. After addition of 1 uL/well Hoescht stain, the plates were incubated 40 min at 37 C, 5% CO2 and total intensity of fluorescent objects (nuclei) were enumerated by an Acumen Explorer Ex3 (TTP LabTech) fluorescence scanning plate imager (405 nm excitation, 500-530 nm emission).\nKeywords: NIH Roadmap, MLPCN, MLI, MLSMR, qHTS, NCGC, DNA replication, cancer", "units": {"activity, positive = re-replication": "%"}, "values": [{"smiles": "CCOc1ccc(S(=O)(=O)N2CCN(C(=O)c3oc4ccccc4c3C)CC2)cc1", "activity, positive = re-replication": 4.12}, {"smiles": "O=C(CCNS(=O)(=O)c1ccccc1)NCCCc1ccccc1", "activity, positive = re-replication": 1.7}, {"smiles": "COc1ccc(CCNC(=O)CCn2c(=O)c3ccccc3n(CC(=O)NCC3CCCO3)c2=O)cc1OC", "note": "(stereo not given)", "activity, positive = re-replication": 2.67}, {"smiles": "C=CCSC1=C(C#N)C(c2cc(Br)c(O)c(OC)c2)CC(=O)N1", "note": "(stereo not given)", "activity, positive = re-replication": 9.73}, {"smiles": "C=CCOC(=O)C1=C(C)NC(SCC(=O)OCC)=C(C#N)C1c1ccc(C)cc1", "note": "(stereo not given)", "activity, positive = re-replication": -0.999}, {"smiles": "CCCCN(C(=O)C(CCSC)N1C(=O)c2ccccc2C1=O)c1c(N)n(CCC)c(=O)[nH]c1=O", "note": "(stereo not given)", "activity, positive = re-replication": 5.35}, {"smiles": "CCOC(=O)C1=C(CN2CCc3ccccc32)NC(=O)NC1c1ccc(Cl)cc1", "note": "(stereo not given)", "Potency": "14.6 µM (active)"}, {"smiles": "COc1cccc2c1C(=O)c1c(O)c3c(c(O)c1C2=O)CC(O)(C(C)=NNC(=O)c1ccc(Cl)c(Cl)c1)CC3OC1CC(N)C(O)C(C)O1", "note": "(stereo not given)", "activity, positive = re-replication": 1.42}, {"smiles": "O=C1CSc2ccc(C(=O)NCc3ccccn3)cc2N1", "activity, positive = re-replication": -5.56}, {"smiles": "COc1cccc(NC(=O)CN(C)C(=O)CSC(=S)N2CCCC2)c1", "activity, positive = re-replication": 1.18}, {"smiles": "CC(C)N(C(=O)CSc1nnc(NC2CC2)s1)c1ccccc1", "activity, positive = re-replication": 3.83}, {"smiles": "OCC[C@H]1C[C@@H](O)[C@H](O)[C@]2(OCCCc3ccccc32)O1", "activity, positive = re-replication": 7.29}, {"smiles": "Cc1ccccc1NC(=O)Cn1c(=O)n(CC2CCCO2)c(=O)c2ccccc21", "note": "(stereo not given)", "activity, positive = re-replication": -2.54}, {"smiles": "CN1C(=O)c2ccc(NC(=O)C3CCCCC3)cc2C1=O", "Potency": "10.3 µM (active)"}, {"smiles": "C[C@H](CO)N1C[C@H](C)[C@@H](CN(C)Cc2ccc(-c3ccccc3)cc2)Oc2ccc(NC(=O)Cn3cnnn3)cc2C1=O", "activity, positive = re-replication": 4.97}, {"smiles": "CCCNC(=S)N1CCCC(c2nc3ccccc3[nH]2)C1", "note": "(stereo not given)", "activity, positive = re-replication": -49.5}, {"smiles": "COc1ccc(-c2n[nH]c(C)c2-c2ccccc2OC)c(O)c1", "activity, positive = re-replication": 8.35}, {"smiles": "COc1ccc(CCNC(=O)Cc2ccc(C)cc2)cc1OC", "activity, positive = re-replication": 3}, {"smiles": "O=C(CP(=O)(c1ccccc1)c1ccccc1)N1CCOCC1", "activity, positive = re-replication": -20.5}, {"smiles": "O=C(OCc1ccc(-c2ccccc2)cc1)c1cccc(O)c1", "Potency": "20.6 µM (active)"}, {"smiles": "Cc1ccc(N2C(=O)N3[C@@H]4c5ccccc5OC[C@@H]4[C@@H](c4ccccc4)[C@@]3(C)C2=O)cc1", "activity, positive = re-replication": 4.75}, {"smiles": "O=C(COc1ccccc1F)NNC(=O)c1cc(Br)ccc1Cl", "activity, positive = re-replication": -8.12}, {"smiles": "O=c1cc(-c2ccccc2)[nH]c2cc(F)ccc12", "Potency": "1.3 µM (active)"}, {"smiles": "COc1ccc2cc(S(=O)(=O)Nc3ccccn3)ccc2c1", "activity, positive = re-replication": -0.735}, {"smiles": "C=CCN1C2CCCC1CC(NC(=S)Nc1cccc(OC)c1)C2", "note": "(stereo not given)", "activity, positive = re-replication": 26.8}, {"smiles": "COc1ccc(NC(C)=O)cc1NC(=O)CN1CCN(c2ccccn2)CC1", "activity, positive = re-replication": -3.72}, {"smiles": "O=C1OC(Cc2ccccc2)C(c2ccccc2)C1=O", "note": "(stereo not given)", "activity, positive = re-replication": 11.9}, {"smiles": "Cc1ccc(NC(=O)[C@H](Cc2ccccc2)NC(=O)C2CCNCC2)cc1", "activity, positive = re-replication": -3.39}, {"smiles": "COc1cc(C(=O)OCc2cc(=O)n3ccsc3n2)ccc1OC(C)C", "activity, positive = re-replication": 1.85}, {"smiles": "CNC(=S)NNC(=O)c1oc2nc(-c3ccccc3)cc(-c3ccco3)c2c1N", "activity, positive = re-replication": 21.2}, {"smiles": "Cc1cc(OCCCC(=O)Nc2cc(S(=O)(=O)N3CCOCC3)ccc2N2CCOCC2)ccc1Cl", "activity, positive = re-replication": -5.32}, {"smiles": "O=C(CN1CCN(c2nc(-c3ccccc3)cs2)CC1)NCc1ccc2c(c1)OCO2", "Potency": "11.6 µM (active)"}, {"smiles": "CC(=O)N/N=C/c1cc2c(cc1[N+](=O)[O-])OCO2", "activity, positive = re-replication": -33.2}, {"smiles": "CC(C)(C)OC(=O)C[C@@H]1C/C=C\\C[C@@H](CC(=O)N[C@H](CO)Cc2ccccc2)C(=O)NCCOC1=O", "activity, positive = re-replication": -7.09}, {"smiles": "COc1ccccc1C(=O)COC(=O)COc1ccc(C#N)cc1", "activity, positive = re-replication": -0.419}, {"smiles": "O=C(NN=Cc1ccc(N2CCOCC2)cc1)c1cc2ccccc2cc1O", "activity, positive = re-replication": 13.2}, {"smiles": "O=C(COC(=O)c1ccccn1)NNC(=O)c1ccc(Br)cc1", "activity, positive = re-replication": 16.2}, {"smiles": "COc1ccc(C(=O)COC(=O)c2c(C)noc2C)cc1Cl", "activity, positive = re-replication": -7.07}, {"smiles": "Cc1ccnc(NC(=O)c2ccco2)n1", "activity, positive = re-replication": 6.36}, {"smiles": "O=C(CCN1CCc2ccccc2C(O)(c2ccccc2)C1)c1ccc2c(c1)OCCO2", "note": "(stereo not given)", "Potency": "6.51 µM (active)"}, {"smiles": "CC(=O)C[C@H](O)CC(=O)[C@@H]1OC(=O)[C@@H](C)C/C=C\\Cc2ccccc21", "activity, positive = re-replication": 0.449}, {"smiles": "CCc1ccc(CNC(=O)C2CCN(c3nnc(C)c4c(C)n(-c5ccc(C)cc5)nc34)CC2)cc1", "Potency": "7.31 µM (active)"}, {"smiles": "O=C(CN1CCN(C2CCS(=O)(=O)C2)CC1)N1N=C(c2ccc(Cl)cc2)CC1c1ccco1", "note": "(stereo not given)", "activity, positive = re-replication": 4.31}, {"smiles": "CC1O[C@H](OC2C(COC3OC(CO)C(O)[C@H](O)C3O)OC(OC3CC[C@]4(C)C(CC[C@@]5(C)[C@@H]4C=C[C@]46OC[C@@]7(CCC(C)(C)C[C@H]74)C(O)C[C@@]56C)C3(C)C)C(O)C2O)C(O)C(O)C1O", "note": "(stereo not given in full)", "activity, positive = re-replication": -4.83}, {"smiles": "O=C(NCCC1CCCCN1S(=O)(=O)c1cccs1)C(=O)Nc1ccc(F)cc1F", "note": "(stereo not given)", "Potency": "11.6 µM (active)"}, {"smiles": "O=[N+]([O-])c1cccc(/C([O-])=C(/C(=S)Nc2ccccc2F)[n+]2ccccc2)c1", "activity, positive = re-replication": -4.73}, {"smiles": "COc1cc2c(cc1OC)C1C(=O)c3cc(OS(C)(=O)=O)c(OC)cc3C1N(C)C2=O", "note": "(stereo not given)", "activity, positive = re-replication": 11.8}, {"smiles": "C(#CCN1CCOCC1)CCCN1CCOCC1", "activity, positive = re-replication": -3.95}, {"smiles": "O=C(Nc1ccccc1)Oc1cccc2cccnc12", "Potency": "4.11 µM (active)"}, {"smiles": "CCCCCCC(=O)Nc1nc(C)c(-c2csc(Nc3cc(Cl)ccc3OC)n2)s1", "activity, positive = re-replication": 11.8}]}]}
